Measured values from PubChem BioAssay AID1159580 (chemical genetic matrix, 2015).
Where “and” joins values, the source holds several entries; their conditions need not be identical. Equal entries are not always repeated. Hit rate of the full screen: of about 5,500 compounds, about 2,000 (36%) were called active. Not shown: some 18% with an inconclusive outcome. No stated cut-off is given here; in the data, active means normalized growth mostly below about 0.91 (no sharp cut-off); inconclusive means no clear call, values can overlap the other calls; inactive means mostly above about 0.92. This is one part of the list.

Assay: chemical genetic growth profiling, strain panel (AID 1159580);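 further: tested at 20 µM; growth read once vehicle control cultures reached saturation at 30 °C; 1 = growth at the plate median or of vehicle wells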
Settings: growth OD
[1] = S. cerevisiae deletion strains, locus YAL040C, strain CLN3, stronger effect = lower value
[2] = S. cerevisiae deletion strains, locus YCL061C, strain MRC1 (second series), stronger effect = lower value
[3] = S. cerevisiae deletion strains, locus YDR363W, strain ESC2, stronger effect = lower value
[4] = S. cerevisiae deletion strains, locus YER002W, strain NOP16, stronger effect = lower value
[5] = S. cerevisiae deletion strains, locus YGR078C, strain PAC10, stronger effect = lower value
[6] = S. cerevisiae deletion strains, locus YNL128W, strain TEP1, stronger effect = lower value
[7] = S. cerevisiae deletion strains, locus YNL153C, strain GIM3, stronger effect = lower value
[8] = S. cerevisiae deletion strains, locus YNL175C, strain NOP13, stronger effect = lower value
[9] = S. cerevisiae deletion strains, locus YNL197C, strain WHI3, stronger effect = lower value
[10] = S. cerevisiae deletion strains, locus YNL224C, strain SQS1, stronger effect = lower value
[11] = S. cerevisiae deletion strains, locus YNL322C, strain KRE1, stronger effect = lower value
[12] = S. cerevisiae deletion strains, locus YOR083W, strain WHI5 (second series), stronger effect = lower value
[13] = S. cerevisiae deletion strains, locus YPL055C, strain LGE1, stronger effect = lower value
[14] = S. cerevisiae deletion strains, locus YDR150W, strain NUM1, stronger effect = lower value
[15] = S. cerevisiae deletion strains, locus YMR307W, strain GAS1, stronger effect = lower value

Measured: normalized growth

COc1cc(C(O)CO)ccc1O (stereo not given)
inactive: [1] 0.993 | [2] 0.985 | [3] 0.995 | [4] 0.988 | [5] 0.982 | [6] 0.991 | [7] 1.04 | [8] 0.998 | [9] 1 | [10] 0.988 | [11] 0.992 | [12] 1.08 | [13] 0.968

COc1cc(CC(=O)O)ccc1O
inactive: S. cerevisiae deletion strains, locus YAL013W, strain DEP1, stronger effect = lower value 1 | [1] 1.07 | [2] 0.989 | [14] 0.992 | [3] 0.982 | [4] 0.97 | [5] 0.986 | [15] 1.01 | [8] 0.967 | [9] 0.977 | [10] 0.985 | [11] 0.987 | [12] 0.942 | [13] 0.995 | S. cerevisiae deletion strains, locus YPL241C, strain CIN2, stronger effect = lower value 0.991

C=CCc1ccc(OC(=O)c2ccccc2)c(OC)c1
inactive: S. cerevisiae deletion strains, locus YBR021W, strain FUR4, stronger effect = lower value 1 | S. cerevisiae deletion strains, locus YBR229C, strain ROT2, stronger effect = lower value 0.99 | S. cerevisiae deletion strains, locus YCL029C, strain bik1, stronger effect = lower value 0.973 | S. cerevisiae deletion strains, locus YDL035C, strain GPR1, stronger effect = lower value 0.916 | S. cerevisiae deletion strains, locus YDL074C, strain BRE1, stronger effect = lower value 0.923 | S. cerevisiae deletion strains, locus YDL101C, strain DUN1, stronger effect = lower value 0.974 | S. cerevisiae deletion strains, locus YDL134C, strain PPH21, stronger effect = lower value 0.95 | S. cerevisiae deletion strains, locus YDL185W, strain tfp1, stronger effect = lower value 0.998 | S. cerevisiae deletion strains, locus YDL192W, strain arf1, stronger effect = lower value 0.928 | S. cerevisiae deletion strains, locus YDR101C, strain arx1, stronger effect = lower value 0.919 | [14] 0.997 | S. cerevisiae deletion strains, locus YDR162C, strain NBP2, stronger effect = lower value 0.947 | S. cerevisiae deletion strains, locus YDR318W, strain mcm21, stronger effect = lower value 0.939 | S. cerevisiae deletion strains, locus YDR388W, stronger effect = lower value 0.979 | S. cerevisiae deletion strains, locus YDR502C, strain sam2, stronger effect = lower value 0.944 | S. cerevisiae deletion strains, locus YER110C, stronger effect = lower value 1.03 | S. cerevisiae deletion strains, locus YER155C, strain BEM2, stronger effect = lower value 0.969 | S. cerevisiae deletion strains, locus YER167W, strain BCK2, stronger effect = lower value 0.939 | S. cerevisiae deletion strains, locus YGL078C, strain dbp3, stronger effect = lower value 0.956 | S. cerevisiae deletion strains, locus YGL086W, strain mad1, stronger effect = lower value 0.933 | S. cerevisiae deletion strains, locus YGL248W, strain PDE1, stronger effect = lower value 0.971 | [5] 0.974 | S. cerevisiae deletion strains, locus YGR135W, strain pre9, stronger effect = lower value 0.965 | S. cerevisiae deletion strains, locus YGR252W, strain gcn5, stronger effect = lower value 0.993 | S. cerevisiae deletion strains, locus YHR030C, strain SLT2, stronger effect = lower value 1 and 0.914 | S. cerevisiae deletion strains, locus YHR079C, strain IRE1 (second series), stronger effect = lower value 0.988 | S. cerevisiae deletion strains, locus YHR079C, strain IRE1, stronger effect = lower value 0.931 | S. cerevisiae deletion strains, locus YHR094C, strain hxt1, stronger effect = lower value 0.988 | S. cerevisiae deletion strains, locus YHR129C, strain ARP1, stronger effect = lower value 0.985 | S. cerevisiae deletion strains, locus YHR200W, strain rpn10, stronger effect = lower value 0.952 | S. cerevisiae deletion strains, locus YIL066C, strain RNR3, stronger effect = lower value 0.973 | S. cerevisiae deletion strains, locus YIL073C, strain SPO22, stronger effect = lower value 1.08 | S. cerevisiae deletion strains, locus YIL125W, strain kgd1, stronger effect = lower value 0.966 | S. cerevisiae deletion strains, locus YIR030C, strain dcg1, stronger effect = lower value 0.983 | S. cerevisiae deletion strains, locus YJL095W, strain BCK1, stronger effect = lower value 0.918 and 0.973 | S. cerevisiae deletion strains, locus YJL134W, strain LCB3, stronger effect = lower value 1 | S. cerevisiae deletion strains, locus YJL168C, strain set2, stronger effect = lower value 1 | S. cerevisiae deletion strains, locus YJL187C, strain SWE1 (second series), stronger effect = lower value 0.954 | S. cerevisiae deletion strains, locus YJR043C, strain POL32, stronger effect = lower value 0.936 | S. cerevisiae deletion strains, locus YJR066W, strain TOR1, stronger effect = lower value 0.954 | S. cerevisiae deletion strains, locus YKL009W, strain mrt4, stronger effect = lower value 0.925 | S. cerevisiae deletion strains, locus YKL068W, stronger effect = lower value 0.979 | S. cerevisiae deletion strains, locus YKL085W, strain MDH1 (second series), stronger effect = lower value 0.981 | S. cerevisiae deletion strains, locus YKL085W, strain MDH1, stronger effect = lower value 0.981 | S. cerevisiae deletion strains, locus YKR001C, strain vps1, stronger effect = lower value 0.908 | S. cerevisiae deletion strains, locus YLR039C, strain RIC1, stronger effect = lower value 0.958 | S. cerevisiae deletion strains, locus YLR058C, strain SHM2, stronger effect = lower value 0.952 | S. cerevisiae deletion strains, locus YLR102C, strain apc9, stronger effect = lower value 0.996 | S. cerevisiae deletion strains, locus YLR268W, strain sec22, stronger effect = lower value 0.965 | S. cerevisiae deletion strains, locus YLR330W, strain CHS5, stronger effect = lower value 0.983 | S. cerevisiae deletion strains, locus YLR371W, strain rom2, stronger effect = lower value 0.985 | S. cerevisiae deletion strains, locus YLR418C, strain cdc73, stronger effect = lower value 0.935 | S. cerevisiae deletion strains, locus YML016C, strain PPZ1, stronger effect = lower value 1 | S. cerevisiae deletion strains, locus YML032C, strain rad52, stronger effect = lower value 0.926 | S. cerevisiae deletion strains, locus YML124C, strain tub3, stronger effect = lower value 0.977 | S. cerevisiae deletion strains, locus YMR078C, strain ctf18, stronger effect = lower value 0.978 | S. cerevisiae deletion strains, locus YMR223W, strain ubp8, stronger effect = lower value 0.967 | S. cerevisiae deletion strains, locus YMR263W, strain SAP30, stronger effect = lower value 0.998 | [15] 1.2 | S. cerevisiae deletion strains, locus YNL067W, strain RPL9B, stronger effect = lower value 0.969 | [6] 0.992 | [7] 1.02 | S. cerevisiae deletion strains, locus YNL183C, strain NPR1, stronger effect = lower value 0.933 | S. cerevisiae deletion strains, locus YNL233W, strain BNI4, stronger effect = lower value 0.979 | S. cerevisiae deletion strains, locus YNL250W, strain rad50, stronger effect = lower value 1.03 | S. cerevisiae deletion strains, locus YNL271C, strain bni1, stronger effect = lower value 0.994 | S. cerevisiae deletion strains, locus YNL298W, strain CLA4, stronger effect = lower value 0.95 | S. cerevisiae deletion strains, locus YNL307C, strain MCK1, stronger effect = lower value 0.961 | S. cerevisiae deletion strains, locus YNR052C, strain pop2, stronger effect = lower value 0.998 | S. cerevisiae deletion strains, locus YOL006C, strain TOP1, stronger effect = lower value 0.779 | S. cerevisiae deletion strains, locus YOL012C, strain htz1 1.51 | S. cerevisiae deletion strains, locus YOL147C, strain pex11, stronger effect = lower value 0.964 | S. cerevisiae deletion strains, locus YOR061W, strain CKA2, stronger effect = lower value 0.986 | S. cerevisiae deletion strains, locus YOR069W, strain VPS5, stronger effect = lower value 0.994 | S. cerevisiae deletion strains, locus YOR136W, strain idh2, stronger effect = lower value 0.977 | S. cerevisiae deletion strains, locus YOR144C, strain elg1, stronger effect = lower value 0.981 | S. cerevisiae deletion strains, locus YOR231W, strain MKK1, stronger effect = lower value 0.915 | S. cerevisiae deletion strains, locus YOR316C, strain cot1, stronger effect = lower value 0.985 | S. cerevisiae deletion strains, locus YPL256C, strain CLN2, stronger effect = lower value 0.925 | S. cerevisiae deletion strains, locus YPR119W, strain clb2, stronger effect = lower value 0.971 | S. cerevisiae deletion strains, locus YPR141C, strain kar3, stronger effect = lower value 0.991 | S. cerevisiae deletion strains, locus YPR163C, strain tif3, stronger effect = lower value 0.943 | S. cerevisiae deletion strains, locus YPR167C, strain met16, stronger effect = lower value 0.943 | S. cerevisiae deletion strains, strain wtn01, stronger effect = lower value 0.906 | S. cerevisiae strains, strain wild type, stronger effect = lower value 0.93
active: S. cerevisiae deletion strains, locus YLR113W, strain HOG1, stronger effect = lower value 0.841 | S. cerevisiae deletion strains, locus YOR184W, strain ser1, stronger effect = lower value 0.571
